Experiments:
[1] = biological target: High affinity nerve growth factor receptor (Homo sapiens) (UniProt P04629); details: at 1 µM;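 further: each value is the mean percent inhibition of TRKA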
[2] = biological target: BDNF/NT-3 growth factors receptor (Homo sapiens) (UniProt Q16620); details: at 0.1 µM
[3] = biological target: BDNF/NT-3 growth factors receptor (Homo sapiens) (UniProt Q16620); details: at 1 µM
[4] = biological target: NT-3 growth factor receptor (Homo sapiens) (UniProt Q16288); details: at 0.1 µM
[5] = biological target: NT-3 growth factor receptor (Homo sapiens) (UniProt Q16288); details: at 1 µM
[6] = biological target: T1, Tyrosine-protein kinase TXK (Homo sapiens) (UniProt P42681); details: at 0.1 µM
T1 sequence (whole entry): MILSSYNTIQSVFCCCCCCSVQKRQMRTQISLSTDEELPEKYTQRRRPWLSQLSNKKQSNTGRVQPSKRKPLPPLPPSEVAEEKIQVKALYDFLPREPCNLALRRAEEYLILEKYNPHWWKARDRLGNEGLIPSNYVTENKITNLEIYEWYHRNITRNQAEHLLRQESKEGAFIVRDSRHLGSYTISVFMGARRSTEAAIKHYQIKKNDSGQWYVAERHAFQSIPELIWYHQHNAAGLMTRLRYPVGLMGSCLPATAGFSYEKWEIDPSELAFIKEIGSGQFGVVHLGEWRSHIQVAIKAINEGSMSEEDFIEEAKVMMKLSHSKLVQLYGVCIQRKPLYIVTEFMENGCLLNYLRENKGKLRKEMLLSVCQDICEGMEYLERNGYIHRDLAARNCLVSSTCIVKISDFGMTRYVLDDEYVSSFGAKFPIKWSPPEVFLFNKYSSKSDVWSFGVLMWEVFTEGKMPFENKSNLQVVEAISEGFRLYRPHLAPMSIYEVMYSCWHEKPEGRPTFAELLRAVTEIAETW

[7] = biological target: T1, Tyrosine-protein kinase TXK (Homo sapiens); details: at 1 µM
[8] = biological target: Non-receptor tyrosine-protein kinase TYK2 (Homo sapiens) (UniProt P29597); details: at 0.1 µM;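 further: each value is a mean of the inhibition readings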
[9] = biological target: T2, Dual specificity protein kinase TTK (Homo sapiens) (UniProt P33981); details: at 1 µM;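 further: reported figures are mean TTK inhibition at 1 µM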
T2 sequence (whole entry): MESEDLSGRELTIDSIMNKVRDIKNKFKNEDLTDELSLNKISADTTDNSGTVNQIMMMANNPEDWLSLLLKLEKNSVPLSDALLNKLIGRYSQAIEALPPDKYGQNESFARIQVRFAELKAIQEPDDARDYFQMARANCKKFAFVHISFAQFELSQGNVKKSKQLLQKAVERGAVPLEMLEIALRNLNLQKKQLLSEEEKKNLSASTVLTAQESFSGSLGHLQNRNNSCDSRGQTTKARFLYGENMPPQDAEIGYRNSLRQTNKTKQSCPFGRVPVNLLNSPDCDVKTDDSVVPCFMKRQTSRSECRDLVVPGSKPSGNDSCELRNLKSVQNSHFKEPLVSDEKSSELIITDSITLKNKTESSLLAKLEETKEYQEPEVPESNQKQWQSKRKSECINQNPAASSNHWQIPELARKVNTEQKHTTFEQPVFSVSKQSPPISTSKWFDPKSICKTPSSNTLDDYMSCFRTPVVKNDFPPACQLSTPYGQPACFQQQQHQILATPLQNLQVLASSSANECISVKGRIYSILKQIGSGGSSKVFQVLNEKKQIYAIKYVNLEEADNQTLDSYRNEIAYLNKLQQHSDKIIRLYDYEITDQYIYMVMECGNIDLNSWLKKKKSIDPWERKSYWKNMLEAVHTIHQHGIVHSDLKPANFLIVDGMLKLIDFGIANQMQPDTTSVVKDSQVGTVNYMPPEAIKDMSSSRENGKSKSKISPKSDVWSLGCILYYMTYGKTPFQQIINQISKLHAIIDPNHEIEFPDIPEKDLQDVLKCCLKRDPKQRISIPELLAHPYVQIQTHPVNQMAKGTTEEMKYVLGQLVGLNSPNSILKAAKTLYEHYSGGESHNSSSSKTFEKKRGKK

[10] = biological target: T3, Aurora kinase A (Homo sapiens) (UniProt O14965); details: at 0.1 µM
T3 sequence (whole entry): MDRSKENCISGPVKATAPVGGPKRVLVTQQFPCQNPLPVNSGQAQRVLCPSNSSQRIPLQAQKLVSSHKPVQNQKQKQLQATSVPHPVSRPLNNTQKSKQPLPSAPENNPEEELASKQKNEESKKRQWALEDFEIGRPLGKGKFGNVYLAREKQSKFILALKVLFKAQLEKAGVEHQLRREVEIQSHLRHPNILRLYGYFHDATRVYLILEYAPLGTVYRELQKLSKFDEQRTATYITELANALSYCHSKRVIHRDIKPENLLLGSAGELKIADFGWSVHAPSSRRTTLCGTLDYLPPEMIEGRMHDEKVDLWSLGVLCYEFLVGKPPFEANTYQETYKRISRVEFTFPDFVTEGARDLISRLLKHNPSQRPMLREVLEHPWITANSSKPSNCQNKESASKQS

[11] = biological target: T3, Aurora kinase A (Homo sapiens); details: at 1 µM
[12] = biological target: Aurora kinase B (Homo sapiens) (UniProt Q96GD4); details: at 0.1 µM
[13] = biological target: Aurora kinase B (Homo sapiens) (UniProt Q96GD4); details: at 1 µM
[14] = biological target: T4, Aurora kinase C (Homo sapiens) (UniProt Q9UQB9); details: at 0.1 µM
T4 sequence (whole entry): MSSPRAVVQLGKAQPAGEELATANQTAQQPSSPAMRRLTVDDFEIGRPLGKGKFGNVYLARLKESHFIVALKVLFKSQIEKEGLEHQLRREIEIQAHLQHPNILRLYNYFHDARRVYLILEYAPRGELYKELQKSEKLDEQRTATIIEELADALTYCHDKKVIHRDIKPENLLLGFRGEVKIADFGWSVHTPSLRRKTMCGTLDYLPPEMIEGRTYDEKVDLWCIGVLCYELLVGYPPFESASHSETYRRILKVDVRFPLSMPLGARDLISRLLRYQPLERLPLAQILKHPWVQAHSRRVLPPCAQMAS

[15] = biological target: T4, Aurora kinase C (Homo sapiens); details: at 1 µM
[16] = biological target: Serine/threonine-protein kinase 10 (Homo sapiens) (UniProt O94804); details: at 0.1 µM
[17] = biological target: Serine/threonine-protein kinase 10 (Homo sapiens) (UniProt O94804); details: at 1 µM
[18] = biological target: T5, Mitogen-activated protein kinase kinase kinase kinase 2 (Homo sapiens) (UniProt Q12851); details: at 0.1 µM
T5 sequence (whole entry): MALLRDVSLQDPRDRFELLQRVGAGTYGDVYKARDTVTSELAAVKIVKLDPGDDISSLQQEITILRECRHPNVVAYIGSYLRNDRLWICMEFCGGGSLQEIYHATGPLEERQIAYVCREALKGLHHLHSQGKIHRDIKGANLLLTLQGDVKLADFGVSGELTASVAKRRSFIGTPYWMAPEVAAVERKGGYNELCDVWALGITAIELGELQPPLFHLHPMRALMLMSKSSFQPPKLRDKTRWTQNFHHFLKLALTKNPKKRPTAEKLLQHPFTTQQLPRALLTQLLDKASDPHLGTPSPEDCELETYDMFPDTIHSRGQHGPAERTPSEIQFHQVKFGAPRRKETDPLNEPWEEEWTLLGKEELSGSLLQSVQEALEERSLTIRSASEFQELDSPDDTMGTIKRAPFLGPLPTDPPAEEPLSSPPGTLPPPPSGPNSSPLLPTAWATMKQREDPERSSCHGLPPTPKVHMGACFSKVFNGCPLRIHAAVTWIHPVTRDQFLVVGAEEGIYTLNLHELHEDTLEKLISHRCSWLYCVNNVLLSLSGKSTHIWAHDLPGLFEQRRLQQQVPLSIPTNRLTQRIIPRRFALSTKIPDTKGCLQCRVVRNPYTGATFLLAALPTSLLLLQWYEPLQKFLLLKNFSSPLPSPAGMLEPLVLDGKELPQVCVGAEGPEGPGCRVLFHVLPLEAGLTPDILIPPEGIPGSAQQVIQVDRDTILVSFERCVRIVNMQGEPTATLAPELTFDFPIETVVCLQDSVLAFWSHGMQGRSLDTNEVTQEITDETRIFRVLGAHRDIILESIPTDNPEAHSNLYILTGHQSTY

[19] = biological target: T5, Mitogen-activated protein kinase kinase kinase kinase 2 (Homo sapiens); details: at 1 µM
[20] = biological target: Mitogen-activated protein kinase kinase kinase kinase 4 (Homo sapiens) (UniProt O95819); details: at 0.1 µM

Sequence of Non-receptor tyrosine-protein kinase TYK2 (Homo sapiens) (P29597 whole entry): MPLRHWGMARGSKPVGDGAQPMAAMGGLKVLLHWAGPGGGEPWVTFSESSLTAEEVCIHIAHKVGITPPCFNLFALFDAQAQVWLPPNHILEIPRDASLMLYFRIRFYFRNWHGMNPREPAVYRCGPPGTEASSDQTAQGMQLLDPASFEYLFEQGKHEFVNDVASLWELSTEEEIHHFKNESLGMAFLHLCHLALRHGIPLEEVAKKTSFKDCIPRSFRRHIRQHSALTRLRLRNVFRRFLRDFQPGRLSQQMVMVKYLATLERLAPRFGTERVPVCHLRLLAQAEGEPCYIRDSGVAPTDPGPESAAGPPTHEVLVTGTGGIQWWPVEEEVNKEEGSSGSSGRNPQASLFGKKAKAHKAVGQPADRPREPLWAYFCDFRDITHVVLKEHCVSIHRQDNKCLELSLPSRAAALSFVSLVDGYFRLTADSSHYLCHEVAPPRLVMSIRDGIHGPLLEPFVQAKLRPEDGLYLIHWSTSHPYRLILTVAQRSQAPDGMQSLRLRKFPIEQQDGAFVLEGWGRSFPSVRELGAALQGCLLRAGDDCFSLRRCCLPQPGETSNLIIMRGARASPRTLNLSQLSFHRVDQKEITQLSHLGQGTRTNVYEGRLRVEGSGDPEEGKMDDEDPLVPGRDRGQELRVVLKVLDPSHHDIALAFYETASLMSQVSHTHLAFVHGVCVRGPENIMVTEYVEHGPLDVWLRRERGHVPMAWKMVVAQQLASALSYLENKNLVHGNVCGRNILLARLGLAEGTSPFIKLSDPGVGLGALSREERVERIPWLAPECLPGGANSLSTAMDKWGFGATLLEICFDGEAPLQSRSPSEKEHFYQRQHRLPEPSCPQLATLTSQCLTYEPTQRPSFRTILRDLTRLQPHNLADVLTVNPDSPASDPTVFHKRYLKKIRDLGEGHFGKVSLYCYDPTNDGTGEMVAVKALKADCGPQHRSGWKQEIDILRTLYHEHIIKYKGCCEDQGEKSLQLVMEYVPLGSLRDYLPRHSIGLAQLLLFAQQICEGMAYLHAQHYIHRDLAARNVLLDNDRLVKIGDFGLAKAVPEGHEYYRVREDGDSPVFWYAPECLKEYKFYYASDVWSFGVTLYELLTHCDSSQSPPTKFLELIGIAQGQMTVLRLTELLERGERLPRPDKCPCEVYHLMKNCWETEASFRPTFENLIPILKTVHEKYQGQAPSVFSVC
Sequence of Serine/threonine-protein kinase 10 (Homo sapiens) (O94804 whole entry, looked up): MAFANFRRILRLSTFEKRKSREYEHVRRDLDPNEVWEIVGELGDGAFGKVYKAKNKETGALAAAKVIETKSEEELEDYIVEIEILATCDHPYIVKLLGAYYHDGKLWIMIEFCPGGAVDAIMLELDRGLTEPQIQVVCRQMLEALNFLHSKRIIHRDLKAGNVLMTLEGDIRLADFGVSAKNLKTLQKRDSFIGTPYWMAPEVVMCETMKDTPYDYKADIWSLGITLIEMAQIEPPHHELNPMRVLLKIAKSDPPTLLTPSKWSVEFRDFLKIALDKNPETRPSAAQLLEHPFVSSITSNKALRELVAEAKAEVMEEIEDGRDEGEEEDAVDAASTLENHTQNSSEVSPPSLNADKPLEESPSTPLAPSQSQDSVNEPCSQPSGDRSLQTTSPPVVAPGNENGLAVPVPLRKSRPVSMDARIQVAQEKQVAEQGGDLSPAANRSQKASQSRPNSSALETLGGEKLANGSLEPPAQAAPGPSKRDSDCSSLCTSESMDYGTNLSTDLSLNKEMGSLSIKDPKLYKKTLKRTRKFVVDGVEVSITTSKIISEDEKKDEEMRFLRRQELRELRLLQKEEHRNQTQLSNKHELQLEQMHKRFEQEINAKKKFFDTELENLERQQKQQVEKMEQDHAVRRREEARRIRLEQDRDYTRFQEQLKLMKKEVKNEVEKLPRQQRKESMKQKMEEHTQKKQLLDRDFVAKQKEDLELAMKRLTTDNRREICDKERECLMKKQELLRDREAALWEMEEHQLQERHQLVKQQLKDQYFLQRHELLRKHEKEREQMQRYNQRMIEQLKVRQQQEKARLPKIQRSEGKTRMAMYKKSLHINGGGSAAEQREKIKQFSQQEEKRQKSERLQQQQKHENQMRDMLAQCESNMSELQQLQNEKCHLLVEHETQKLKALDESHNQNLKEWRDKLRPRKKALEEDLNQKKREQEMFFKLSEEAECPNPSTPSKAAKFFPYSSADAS
Sequence of NT-3 growth factor receptor (Homo sapiens) (Q16288 32-839 limits assumed): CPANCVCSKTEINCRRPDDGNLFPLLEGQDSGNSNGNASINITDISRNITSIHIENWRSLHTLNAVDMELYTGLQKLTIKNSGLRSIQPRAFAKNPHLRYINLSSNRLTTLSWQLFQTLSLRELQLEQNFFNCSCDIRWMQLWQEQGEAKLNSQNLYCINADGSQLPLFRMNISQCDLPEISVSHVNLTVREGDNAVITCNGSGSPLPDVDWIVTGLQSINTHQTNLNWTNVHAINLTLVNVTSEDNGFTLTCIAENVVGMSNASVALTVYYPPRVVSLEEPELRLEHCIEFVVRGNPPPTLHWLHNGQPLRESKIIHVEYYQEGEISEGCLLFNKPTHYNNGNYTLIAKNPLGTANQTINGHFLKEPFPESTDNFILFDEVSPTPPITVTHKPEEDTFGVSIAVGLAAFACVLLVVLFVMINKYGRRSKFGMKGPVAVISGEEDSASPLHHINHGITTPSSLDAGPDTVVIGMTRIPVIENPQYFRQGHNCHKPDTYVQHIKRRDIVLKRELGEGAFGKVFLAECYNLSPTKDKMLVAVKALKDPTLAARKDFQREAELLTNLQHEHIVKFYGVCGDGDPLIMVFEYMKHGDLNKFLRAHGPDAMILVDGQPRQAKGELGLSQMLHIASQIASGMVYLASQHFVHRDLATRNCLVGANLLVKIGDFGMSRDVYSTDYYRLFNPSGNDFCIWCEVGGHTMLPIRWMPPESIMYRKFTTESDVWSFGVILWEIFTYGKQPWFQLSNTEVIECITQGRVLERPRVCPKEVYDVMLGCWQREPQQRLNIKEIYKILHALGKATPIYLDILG
Sequence of BDNF/NT-3 growth factors receptor (Homo sapiens) (Q16620 32-822 limits assumed): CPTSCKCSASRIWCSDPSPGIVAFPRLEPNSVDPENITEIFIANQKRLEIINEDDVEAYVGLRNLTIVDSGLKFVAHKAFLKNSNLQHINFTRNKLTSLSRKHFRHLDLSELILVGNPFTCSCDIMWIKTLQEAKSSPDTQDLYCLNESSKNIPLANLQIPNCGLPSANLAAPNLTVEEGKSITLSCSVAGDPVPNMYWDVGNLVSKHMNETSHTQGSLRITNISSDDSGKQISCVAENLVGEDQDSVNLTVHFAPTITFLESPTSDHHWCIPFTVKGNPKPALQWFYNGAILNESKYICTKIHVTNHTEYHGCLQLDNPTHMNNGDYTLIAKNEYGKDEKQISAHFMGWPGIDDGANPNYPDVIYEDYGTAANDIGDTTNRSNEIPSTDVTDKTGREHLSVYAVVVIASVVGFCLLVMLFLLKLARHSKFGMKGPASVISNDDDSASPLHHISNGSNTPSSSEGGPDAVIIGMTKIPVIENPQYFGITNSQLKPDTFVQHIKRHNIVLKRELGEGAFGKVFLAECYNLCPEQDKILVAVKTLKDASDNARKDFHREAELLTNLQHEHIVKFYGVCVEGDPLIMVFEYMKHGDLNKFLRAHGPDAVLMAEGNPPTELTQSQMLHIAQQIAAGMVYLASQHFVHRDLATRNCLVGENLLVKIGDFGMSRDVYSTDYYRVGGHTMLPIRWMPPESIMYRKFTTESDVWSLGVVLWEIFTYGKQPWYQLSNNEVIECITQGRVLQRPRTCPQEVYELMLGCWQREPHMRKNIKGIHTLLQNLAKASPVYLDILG
Sequence of High affinity nerve growth factor receptor (Homo sapiens) (P04629 33-796 limits assumed): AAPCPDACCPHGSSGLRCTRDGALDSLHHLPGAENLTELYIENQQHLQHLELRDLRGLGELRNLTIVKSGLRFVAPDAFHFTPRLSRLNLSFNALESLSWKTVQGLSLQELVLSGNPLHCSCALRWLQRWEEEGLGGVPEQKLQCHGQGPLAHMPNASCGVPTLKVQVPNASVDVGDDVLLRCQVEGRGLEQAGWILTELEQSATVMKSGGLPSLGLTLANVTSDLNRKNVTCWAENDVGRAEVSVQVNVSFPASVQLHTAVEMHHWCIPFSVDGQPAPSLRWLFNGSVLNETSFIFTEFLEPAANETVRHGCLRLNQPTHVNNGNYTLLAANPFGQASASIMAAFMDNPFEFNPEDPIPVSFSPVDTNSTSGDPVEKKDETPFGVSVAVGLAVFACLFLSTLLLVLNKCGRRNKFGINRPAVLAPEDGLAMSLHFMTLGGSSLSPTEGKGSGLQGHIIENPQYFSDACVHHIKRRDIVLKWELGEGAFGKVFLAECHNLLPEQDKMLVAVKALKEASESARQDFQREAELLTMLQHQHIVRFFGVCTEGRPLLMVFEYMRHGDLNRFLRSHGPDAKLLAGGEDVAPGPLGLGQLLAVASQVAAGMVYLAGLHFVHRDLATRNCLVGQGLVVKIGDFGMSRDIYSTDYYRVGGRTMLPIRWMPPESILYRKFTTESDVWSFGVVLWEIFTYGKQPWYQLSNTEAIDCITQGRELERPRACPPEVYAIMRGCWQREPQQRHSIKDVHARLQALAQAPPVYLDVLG
Sequence of Aurora kinase B (Homo sapiens) (Q96GD4 whole entry): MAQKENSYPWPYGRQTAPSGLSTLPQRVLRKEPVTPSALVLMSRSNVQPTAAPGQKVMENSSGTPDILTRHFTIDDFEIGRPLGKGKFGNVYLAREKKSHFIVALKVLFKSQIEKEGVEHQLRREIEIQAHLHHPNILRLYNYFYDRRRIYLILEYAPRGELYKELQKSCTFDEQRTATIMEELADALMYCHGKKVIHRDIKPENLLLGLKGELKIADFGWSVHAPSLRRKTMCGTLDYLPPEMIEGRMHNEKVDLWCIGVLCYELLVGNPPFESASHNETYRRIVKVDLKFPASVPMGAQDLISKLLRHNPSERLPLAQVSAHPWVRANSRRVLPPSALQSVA

Row | Structure (SMILES) | inhibition [1] [%] | inhibition [2] [%] | inhibition [3] [%] | inhibition [4] [%] | inhibition [5] [%] | inhibition [6] [%] | inhibition [7] [%] | inhibition [8] [%] | inhibition [9] [%] | inhibition [10] [%] | inhibition [11] [%] | inhibition [12] [%] | inhibition [13] [%] | inhibition [14] [%] | inhibition [15] [%] | inhibition [16] [%] | inhibition [17] [%] | inhibition [18] [%] | inhibition [19] [%] | inhibition [20] [%]
1 | CS(=O)(=O)CCN(CC#N)Cc1ccc(-c2ccc3ncnc(Nc4ccc(OCc5cccc(F)c5)c(Cl)c4)c3c2)o1 | 4.12 | 1.7 | 3.2 | 1.69 | 1.13 | -2.35 | -2.94 | -3.9 | 5.67 | -2.58 | -0.17 | -3.61 | 0.96 | -4.78 | 1.4 | 3.25 | 7.32 | -0.14 | -0.7 | 3.8
2 | COc1cc2ncn(-c3cc(OCc4ccccc4C(F)(F)F)c(C(N)=O)s3)c2cc1OC | 5.01 | 6.06 | 10.2 | 5.07 | 10.4 | -5.47 | 2.84 | -1.61 | 10.1 | 1.39 | 13.7 | 3.06 | 26.6 | 4.2 | 35.9 | 76 | 88.3 | 4.53 | 18.1 | 5.97
3 | COc1cc2c(cc1Nc1nc(N3CCc4ccccc43)c3cc[nH]c3n1)N(C(=O)CN(C)C)CC2 | 3.52 | -0.87 | 2.75 | -1.19 | 5.17 | 4.42 | 7.54 | -1.57 | 25.1 | 1.58 | 2.61 | 0.77 | 3.08 | 0.6 | 8.2 | 1.91 | 1.24 | 0.88 | 3.15 | 1.37
4 | COc1cc2ncn(-c3cc(O[C@@H](C)c4ccccc4Cl)c(C(N)=O)s3)c2cc1OC | 6.09 | 5.59 | 18.6 | 6.76 | 32.5 | -1.39 | 5.82 | -2.87 | 9.98 | 4.95 | 18.1 | 8.64 | 38.8 | 8 | 49.3 | 54 | 79.5 | 6.14 | 20.2 | 5.91
5 | CCn1c(-c2nonc2N)nc2cncc(C(=O)N3CC[C@H](N)C3)c21 | 2.78 | 4.37 | 3.61 | 2.56 | 3.15 | 3.09 | 2.08 | -0.69 | 2.6 | 3.07 | 3.21 | 2.84 | 6.38 | 1.58 | -2.29 | 4.37 | 12 | 0.43 | 2.34 | 5.42
6 | CC1=C(C(=O)Nc2ccc3[nH]ncc3c2)C(c2ccc3ccccc3c2)CC(=O)N1 (stereo not given) | 2.53 | 1.18 | 4.38 | 5.87 | 5.78 | 2.76 | 8.34 | 0.09 | -0.04 | 7.34 | 70.6 | 4.02 | 22 | 3.09 | 32.8 | 2.65 | 2.84 | 1.47 | 3.14 | 2.51
7 | NC(=O)c1ccc(-c2nc(-c3ccccn3)c(-c3ccc4c(c3)OCO4)[nH]2)cc1 | 3.43 | 1.54 | 0.41 | 0.44 | 1.77 | 2.18 | 3.28 | -4.13 | 3.14 | 1.85 | 3.93 | 4.83 | 4.45 | 1.68 | -2.72 | 6.27 | 3.54 | 0.64 | 2.35 | 1.99
8 | NS(=O)(=O)c1ccc(N/N=C2\C(=O)Nc3ccc(C(=O)NCCc4c[nH]cn4)cc32)cc1 | 14.9 | 6.79 | 31.4 | 9.97 | 41.8 | 3.49 | 3.55 | -1.79 | 71.5 | 3.83 | 41.2 | 6 | 26.8 | 3.9 | 31.5 | 3.71 | 8.99 | 1.62 | 6.59 | 10.5
9 | CC(C)=Cc1cccc2c1/C(=N/Nc1ccc(S(N)(=O)=O)cc1)C(=O)N2 | 51.5 | 22.4 | 75.3 | 23.6 | 77.2 | 3.64 | 12.9 | 3.75 | 51.7 | 25.6 | 93.1 | 8.72 | 45 | 5.14 | 65.6 | 1.18 | 10.2 | 1.89 | 6.11 | 3.27
10 | O=C1Nc2ccc(C(=O)c3ccco3)cc2C1=Cc1cc(Cl)c(O)c(Cl)c1 | 21 | 5.68 | 29.1 | 9.19 | 47.1 | 3.45 | 11.2 | -3.77 | 21.9 | 7.35 | 67.3 | 3.22 | 13.3 | 3.45 | 36.7 | 4.59 | 15.1 | 1.22 | 7.56 | 27.5
11 | CS(=O)(=O)Nc1ccc(N/C=C2\C(=O)Nc3ccccc32)cc1 | 46.7 | 11.2 | 58.6 | 14.1 | 57 | -1.93 | 1.85 | 3.51 | 18.9 | 7.34 | 47.6 | 7.77 | 43 | 6.66 | 61.1 | -2.57 | 0.71 | 2.65 | 18.6 | 18.1
12 | Fc1cccc(COc2ccc(Nc3ncnc4cc(-c5ccc[nH]5)sc34)cc2Cl)c1 | 2.72 | 2.62 | 0.88 | 2.48 | 2.41 | 2.95 | 9.57 | -1 | 10.7 | -2.74 | 7.53 | 0.54 | 13.2 | -2.76 | -2.08 | 2.11 | 11.9 | 0.55 | 4.58 | 5.64
13 | CS(=O)(=O)CCNCc1ccc(-c2ccc3ncnc(Nc4ccc(OCc5cccc(F)c5)c(C(F)(F)F)c4)c3c2)o1 | -0.52 | 2.14 | 2.72 | 2.59 | 3.16 | 3.11 | 3.02 | -4.14 | 7.39 | 4.12 | 2.73 | 2.77 | -1.87 | 0.77 | -1.89 | 3.11 | 7.45 | 1.28 | 2.47 | 3.22

From ChEMBL document CHEMBL1961873, “Compounds: GSK PKIS; Assays: Nanosyn kinase panel” (2012)
